Our source for the outcome and AC50 values is PubChem BioAssay (EPA / NIEHS).

The structures appear in SMILES notation. The source made the active and inactive calls. How the source made its calls: active means hit-call score of the fitted dose curve at least 0.9, where 1 is the maximum; inactive means score below 0.9.

Assay [1] can be described thus: ATG_M_06_CIS: Attagene CIS-FACTORIAL HepG2 Assay for M06 Transcription Factor (Internal Marker) (AID 2282950). To be noted: HepG2 Attagene CIS-FACTORIAL M06 internal marker reporter; actives raise or lower the signal. In a few lines:
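Fluorescence-labelled RT-PCR products from cis-promoter reporter units, cut with HpaI and resolved by capillary electrophoresis, give the signal. Cells are human HepG2, dosed for 24 h. Serves as background control, fitted relative to DMSO.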

In assay [2] the target is Hypoxia-inducible factor 1-alpha (Homo sapiens) (UniProt Q16665). The experiment in a line: ATG_HIF1a_CIS: Attagene CIS-FACTORIAL HepG2 Assay for human Hypoxia Inducible Factor 1 (HIF1A) (AID 2282951). Particulars: HepG2 Attagene cis-factorial HIF1a reporter transcription; actives raise or lower the signal. In a few lines: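 RT-PCR/capillary electrophoresis fluorescence readout of reporter transcripts from endogenous-TF-driven cis elements in transfected HepG2 cells, 24 h exposure; activity fitted in both directions against DMSO controls.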
Sequence of Hypoxia-inducible factor 1-alpha (Homo sapiens) (Q16665 whole entry, looked up): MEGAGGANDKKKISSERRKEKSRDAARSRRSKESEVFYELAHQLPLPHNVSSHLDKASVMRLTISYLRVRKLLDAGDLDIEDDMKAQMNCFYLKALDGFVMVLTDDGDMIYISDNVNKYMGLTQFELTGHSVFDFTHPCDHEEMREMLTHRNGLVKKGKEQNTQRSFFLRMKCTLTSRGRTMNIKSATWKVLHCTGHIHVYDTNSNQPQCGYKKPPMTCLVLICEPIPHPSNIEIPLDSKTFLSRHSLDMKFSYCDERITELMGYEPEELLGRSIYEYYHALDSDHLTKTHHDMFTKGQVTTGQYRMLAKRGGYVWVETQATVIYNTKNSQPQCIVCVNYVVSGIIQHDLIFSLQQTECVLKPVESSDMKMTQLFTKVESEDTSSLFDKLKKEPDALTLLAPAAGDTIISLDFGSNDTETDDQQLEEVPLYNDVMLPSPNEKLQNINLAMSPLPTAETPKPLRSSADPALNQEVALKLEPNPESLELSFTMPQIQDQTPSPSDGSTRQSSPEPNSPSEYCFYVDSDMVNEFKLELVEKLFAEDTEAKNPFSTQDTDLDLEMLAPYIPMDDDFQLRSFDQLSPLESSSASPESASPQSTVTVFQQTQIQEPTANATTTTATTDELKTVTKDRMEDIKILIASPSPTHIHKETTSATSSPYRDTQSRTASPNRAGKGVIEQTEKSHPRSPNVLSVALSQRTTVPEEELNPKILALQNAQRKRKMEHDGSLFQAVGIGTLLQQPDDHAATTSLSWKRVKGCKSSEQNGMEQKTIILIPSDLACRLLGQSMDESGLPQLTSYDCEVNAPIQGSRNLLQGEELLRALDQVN

Assay [3] concerns the target Hepatocyte nuclear factor 6 (Homo sapiens) (UniProt Q9UBC0). Description: ATG_HNF6_CIS: Attagene CIS-FACTORIAL HepG2 Assay for human Hepatocyte Nuclear Factor 6 (HNF6) (AID 2282952). To be noted: HepG2 Attagene cis-factorial HNF6 reporter transcription; actives raise or lower the signal. In a few lines:
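HepG2 cells transiently transfected with cis-element-driven multiple reporter transcription units, dosed 24 h; reporter mRNA quantified by RT-PCR, FAM primer extension, HpaI digestion and capillary electrophoresis; bidirectional fit versus DMSO baseline.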

Assay [4] deals with Heat shock factor protein 1 (Homo sapiens) (UniProt Q00613). The experiment in a line: ATG_HSE_CIS: Attagene CIS-FACTORIAL HepG2 Assay for human Heat Shock Transcription Factor 1 (HSE) (AID 2282953). To be noted: HepG2 HSE cis-reporter, Attagene RNA transcription; actives raise or lower the signal. Summed up:
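After a 24 h incubation with test chemical, transfected HepG2 cells were harvested for RNA; reporter transcripts were measured by RT-PCR and capillary electrophoresis. Values reflect gain or loss of signal relative to DMSO.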

A short description of assay [5]: ATG_MRE_CIS: Attagene CIS-FACTORIAL HepG2 Assay for human Metal Responsive Element (MRE) (AID 2282954). Particulars: HepG2 MRE cis-reporter transcription, Attagene multiplex; actives raise or lower the signal. Summed up: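 After a 24 h chemical exposure, transiently transfected HepG2 cells yield RNA whose reporter sequences are amplified, FAM-labelled and sized by capillary electrophoresis. Curves are fitted bidirectionally relative to DMSO.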

A short description of assay [6]: ATG_PBREM_CIS: Attagene CIS-FACTORIAL HepG2 Assay for human Phenobarbital-responsive Enhancer Module (PBREM) (AID 2282955). Particulars: HepG2 PBREM cis-reporter, Attagene multiplexed transcription; actives raise or lower the signal. Summed up: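 Reporter mRNA read by RT-PCR, 6-FAM primer extension, HpaI digestion and capillary electrophoresis. Transfected HepG2 cells, 24 h compound exposure. Gain or loss of signal fitted bidirectionally relative to DMSO baseline.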

Assay [7] concerns the target Paired box protein Pax-6 (Homo sapiens) (UniProt P26367). The experiment in a line: ATG_Pax6_CIS: Attagene CIS-FACTORIAL HepG2 Assay for human Paired Box 6 (PAX6) (AID 2282956). To be noted: HepG2 CIS-FACTORIAL PAX6 reporter transcription, RNA readout; actives raise or lower the signal. Summed up:
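Transient MRTU transfection of HepG2 → compound exposure 24 h → TriZol RNA, oligo(dT) RT → PCR, 6-FAM primer extension, HpaI cut → capillary electrophoresis; activity fitted both directions against DMSO.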

Assay [8] in a line: ATG_PXRE_CIS: Attagene CIS-FACTORIAL HepG2 Assay for human Pregnane X Receptor Element (PXRE) (AID 2282957). Particulars: HepG2 Attagene CIS-FACTORIAL PXRE reporter, mRNA; actives raise or lower the signal. Summed up: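 HepG2 cells transiently transfected with cis-regulated multiple reporter transcription units; endogenous factor activity measured as reporter mRNA 24 h after dosing. RT-PCR, fluorescent primer extension, HpaI digestion, capillary electrophoresis; bidirectional fit versus DMSO baseline.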

Assay [9] in a line: ATG_RORE_CIS: Attagene CIS-FACTORIAL HepG2 Assay for human RAR-related Orphan Receptor Element (RORE) (AID 2282959). Particulars: HepG2 Attagene cis-factorial RORE reporter, mRNA; actives raise or lower the signal. In a few lines:
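Readout: fluorescent reporter mRNA by RT-PCR plus capillary electrophoresis, 24 h after dosing transfected HepG2 cells. Endogenous transcription factor activity on a cis promoter element is measured. Gain or loss of signal fitted against DMSO.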

Assay [10] is described as follows: ATG_Sox_CIS: Attagene CIS-FACTORIAL HepG2 Assay for human SRY-box transcription factor (SOX) (AID 2282960). Particulars: HepG2 Attagene cis-factorial SOX reporter, mRNA; actives raise or lower the signal. Summed up: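 Read-out: fluorescent RT-PCR products of SOX1-linked reporter transcripts resolved by capillary electrophoresis, fitted bidirectionally against DMSO. Transiently transfected HepG2 cells, 24 h after chemical exposure, endogenous transcription factor activity.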

For assay [11], the target named is Transcription factor Sp1 (Homo sapiens) (UniProt P08047). The experiment in a line: ATG_Sp1_CIS: Attagene CIS-FACTORIAL HepG2 Assay for human Specificity Protein 1 (Sp1) (AID 2282961). To be noted: HepG2 Sp1 cis-reporter transcription, actives raise or lower the signal. Summed up:
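Read-out: fluorescence of 6-FAM-labeled, HpaI-digested RT-PCR products separated by capillary electrophoresis. HepG2 cells carried transfected cis-element reporter units and were exposed to chemicals for 24 h; gain or loss of signal fitted relative to DMSO.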

Assay [12] in a line: ATG_SREBP_CIS: Attagene CIS-FACTORIAL HepG2 Assay for human Sterol Regulatory Element Binding (SREBP) (AID 2282962). Particulars: HepG2 Attagene cis-factorial SREBP reporter, mRNA; actives raise or lower the signal. Summed up:
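Transfected HepG2 (cis-regulated reporter library, endogenous TFs) → compound 24 h → total RNA → oligo(dT) RT → reporter-specific PCR → FAM primer extension, HpaI cut → CE fluorescence. Fit bidirectional vs DMSO.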

In assay [13] the target is Signal transducer and activator of transcription 3 (Homo sapiens) (UniProt P40763). The experiment in a line: ATG_STAT3_CIS: Attagene CIS-FACTORIAL HepG2 Assay for human Signal Transducer and Activator of Transcription 3 (STAT3) (AID 2282963). To be noted: HepG2, Attagene cis-factorial STAT3 reporter transcription; actives raise or lower the signal. Summed up:
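After a 24 h compound incubation, total RNA from MRTU-transfected HepG2 cells was converted to cDNA and reporter sequences PCR-amplified, labelled and profiled by capillary electrophoresis. Gain and loss of signal were referenced to DMSO.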

Assay [14] can be described thus: ATG_TA_CIS: Attagene CIS-FACTORIAL HepG2 Assay for human TA Basal Promoter (AID 2282964). To be noted: HepG2 Attagene CIS-factorial TA basal promoter reporter; actives raise or lower the signal. In a few lines: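 Multiplexed mRNA reporter assay, HepG2, 24 h. Reporter cDNA amplified, 6-FAM primer-extended, HpaI-cut, CE-sized; DMSO = negative control and baseline.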

A short description of assay [15]: ATG_TCF_b_cat_CIS: Attagene CIS-FACTORIAL HepG2 Assay for human T-Cell-Factor with beta-catenin (TCF/b-cat) (AID 2282965). To be noted: HepG2 TCF/beta-catenin cis-reporter transcription, actives raise or lower the signal. Summed up:
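Measured: reporter mRNA in HepG2 transiently transfected with cis-promoter reporter units, 24 h after chemical addition. Fitting was bidirectional, DMSO as negative control.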

Assay [16] in a line: ATG_TAL_CIS: Attagene CIS-FACTORIAL HepG2 Assay for human TAL Basal Promoter (AID 2282966).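 Further: background control endpoint measuring basal TAL promoter reporter mRNA not a specific factor.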 Particulars: HepG2 Attagene cis-factorial TAL promoter reporter; actives raise or lower the signal. In a few lines: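 HepG2 cells were transiently transfected with promoter-driven multiplexed reporter units and dosed for 24 h. Reporter mRNA was measured by RT-PCR with capillary electrophoresis fluorescence; bidirectional fits used DMSO as baseline, serving as a background control.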

A short description of assay [17]: ATG_TGFb_CIS: Attagene CIS-FACTORIAL HepG2 Assay for human Transforming Growth Factor (TGF) (AID 2282967). To be noted: HepG2 Attagene CIS TGFb reporter, mRNA transcription; actives raise or lower the signal. Summed up: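 Transcript-level reporter readout: HepG2 transfectants, 24 h exposure, RNA to cDNA, reporter-specific PCR, fluorescent primer extension, capillary sizing against ROX standards. Gain- or loss-of-signal relative to DMSO.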

A short description of assay [18]: ATG_PPRE_CIS: Attagene CIS-FACTORIAL HepG2 Assay for human Peroxisome Proliferator-activated Response Element (PPRE) (AID 2282958). Particulars: HepG2 PPRE cis-element reporter, Attagene transcription factor profiling; actives raise or lower the signal. Summed up: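 Read-out: fluorescent reporter mRNA fragments resolved by capillary electrophoresis after RT-PCR. HepG2 cells carried transiently transfected PPRE-driven cis reporter constructs and were dosed for 24 h; gain or loss of signal fitted relative to DMSO.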

A short description of assay [19]: ATG_VDRE_CIS: Attagene CIS-FACTORIAL HepG2 Assay for human Vitamin D Receptor Element (VDRE) (AID 2282968). To be noted: HepG2 VDRE cis-reporter transcription, actives raise or lower the signal. In a few lines:
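In transiently transfected HepG2 liver cells, gain or loss of reporter mRNA after 24 h exposure is scored relative to DMSO, using fluorescence detection by capillary electrophoresis of RT-PCR products.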

Sequence of Paired box protein Pax-6 (Homo sapiens) (P26367 whole entry, looked up): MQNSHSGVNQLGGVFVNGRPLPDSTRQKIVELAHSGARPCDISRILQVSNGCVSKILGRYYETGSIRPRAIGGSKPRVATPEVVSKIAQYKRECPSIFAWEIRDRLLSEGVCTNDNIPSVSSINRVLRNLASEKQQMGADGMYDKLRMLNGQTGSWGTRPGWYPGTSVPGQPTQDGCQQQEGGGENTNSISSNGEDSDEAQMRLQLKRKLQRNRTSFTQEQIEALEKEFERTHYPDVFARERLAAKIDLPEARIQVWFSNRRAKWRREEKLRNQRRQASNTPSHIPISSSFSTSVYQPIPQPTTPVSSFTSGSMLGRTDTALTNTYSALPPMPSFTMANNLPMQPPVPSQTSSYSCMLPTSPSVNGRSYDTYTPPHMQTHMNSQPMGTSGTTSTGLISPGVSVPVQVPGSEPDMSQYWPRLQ
Sequence of Heat shock factor protein 1 (Homo sapiens) (Q00613 whole entry, looked up): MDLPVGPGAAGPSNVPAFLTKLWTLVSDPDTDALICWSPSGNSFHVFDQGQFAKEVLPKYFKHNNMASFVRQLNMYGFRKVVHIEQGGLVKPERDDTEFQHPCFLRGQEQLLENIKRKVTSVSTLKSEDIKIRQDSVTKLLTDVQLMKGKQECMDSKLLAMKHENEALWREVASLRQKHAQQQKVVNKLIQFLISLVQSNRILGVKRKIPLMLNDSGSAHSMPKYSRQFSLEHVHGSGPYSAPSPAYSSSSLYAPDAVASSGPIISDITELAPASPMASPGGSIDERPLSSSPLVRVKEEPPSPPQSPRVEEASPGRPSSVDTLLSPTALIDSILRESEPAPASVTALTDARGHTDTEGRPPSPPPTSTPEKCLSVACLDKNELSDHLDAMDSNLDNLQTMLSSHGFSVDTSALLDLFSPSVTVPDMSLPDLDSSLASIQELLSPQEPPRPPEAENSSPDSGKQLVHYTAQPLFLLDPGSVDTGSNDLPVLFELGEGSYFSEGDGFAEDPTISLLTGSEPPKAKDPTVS
Sequence of Transcription factor Sp1 (Homo sapiens) (P08047 whole entry, looked up): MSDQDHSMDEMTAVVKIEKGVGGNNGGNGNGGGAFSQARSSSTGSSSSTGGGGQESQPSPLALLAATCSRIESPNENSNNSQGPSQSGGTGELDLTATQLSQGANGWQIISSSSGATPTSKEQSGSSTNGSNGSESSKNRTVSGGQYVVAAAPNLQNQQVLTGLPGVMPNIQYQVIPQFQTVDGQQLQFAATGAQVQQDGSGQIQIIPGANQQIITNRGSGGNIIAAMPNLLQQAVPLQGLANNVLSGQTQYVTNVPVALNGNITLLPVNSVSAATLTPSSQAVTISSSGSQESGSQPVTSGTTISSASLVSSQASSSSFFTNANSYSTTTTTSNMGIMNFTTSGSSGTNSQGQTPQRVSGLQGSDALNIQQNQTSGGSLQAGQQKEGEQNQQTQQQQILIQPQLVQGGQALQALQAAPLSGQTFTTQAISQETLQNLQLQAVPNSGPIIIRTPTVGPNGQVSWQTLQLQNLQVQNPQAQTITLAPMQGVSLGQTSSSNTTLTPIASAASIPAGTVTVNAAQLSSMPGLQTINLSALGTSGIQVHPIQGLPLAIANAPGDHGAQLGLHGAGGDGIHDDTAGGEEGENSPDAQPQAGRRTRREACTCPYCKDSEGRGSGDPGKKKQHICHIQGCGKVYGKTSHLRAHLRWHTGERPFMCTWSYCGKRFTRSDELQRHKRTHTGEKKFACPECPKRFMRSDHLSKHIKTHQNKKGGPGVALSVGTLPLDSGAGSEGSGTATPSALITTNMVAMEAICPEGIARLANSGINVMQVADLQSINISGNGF
Sequence of Signal transducer and activator of transcription 3 (Homo sapiens) (P40763 whole entry, looked up): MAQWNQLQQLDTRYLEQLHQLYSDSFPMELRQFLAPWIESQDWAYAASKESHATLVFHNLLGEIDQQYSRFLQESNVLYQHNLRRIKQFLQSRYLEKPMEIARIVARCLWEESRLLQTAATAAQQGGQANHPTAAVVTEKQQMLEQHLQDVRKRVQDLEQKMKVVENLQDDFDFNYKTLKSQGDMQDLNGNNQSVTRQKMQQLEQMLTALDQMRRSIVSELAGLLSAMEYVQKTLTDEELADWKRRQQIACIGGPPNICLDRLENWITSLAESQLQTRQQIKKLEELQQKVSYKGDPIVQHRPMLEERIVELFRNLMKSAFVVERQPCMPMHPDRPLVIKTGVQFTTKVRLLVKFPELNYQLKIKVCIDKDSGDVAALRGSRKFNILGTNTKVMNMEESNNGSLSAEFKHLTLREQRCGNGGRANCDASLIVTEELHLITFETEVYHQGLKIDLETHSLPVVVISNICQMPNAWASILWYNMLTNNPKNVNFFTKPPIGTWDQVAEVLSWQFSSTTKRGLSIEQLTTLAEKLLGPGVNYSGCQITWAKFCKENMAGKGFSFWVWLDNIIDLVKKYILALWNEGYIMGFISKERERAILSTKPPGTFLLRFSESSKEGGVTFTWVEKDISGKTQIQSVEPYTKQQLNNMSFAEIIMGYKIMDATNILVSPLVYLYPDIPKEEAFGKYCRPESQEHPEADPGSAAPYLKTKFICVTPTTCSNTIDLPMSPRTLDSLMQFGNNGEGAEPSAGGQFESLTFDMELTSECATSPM
Sequence of Hepatocyte nuclear factor 6 (Homo sapiens) (Q9UBC0 whole entry, looked up): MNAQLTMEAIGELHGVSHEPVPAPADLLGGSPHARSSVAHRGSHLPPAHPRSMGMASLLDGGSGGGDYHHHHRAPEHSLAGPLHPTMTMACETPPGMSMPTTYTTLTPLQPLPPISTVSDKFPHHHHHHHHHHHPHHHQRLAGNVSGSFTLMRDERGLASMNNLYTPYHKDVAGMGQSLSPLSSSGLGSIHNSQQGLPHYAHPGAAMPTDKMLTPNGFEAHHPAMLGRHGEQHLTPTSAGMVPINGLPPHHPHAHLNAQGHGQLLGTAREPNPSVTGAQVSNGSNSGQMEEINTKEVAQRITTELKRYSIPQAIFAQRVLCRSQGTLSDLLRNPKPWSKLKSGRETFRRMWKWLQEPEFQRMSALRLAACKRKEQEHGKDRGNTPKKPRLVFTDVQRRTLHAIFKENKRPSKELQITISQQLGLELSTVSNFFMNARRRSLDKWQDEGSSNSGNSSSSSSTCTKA

With `CNC(=O)O/N=C/C(C)(C)S(C)(=O)=O`, the compound was classed as inactive in assay [1], in [2], in [3], in assay [4], in assay [5] and in assay [6]. The compound was called inactive in assay [7], in assay [8], in assay [9], in assay [10], in assay [11] and in assay [12]. The call in assay [13], in [14], in [15], in [16] and in assay [17] was inactive.

For the compound `OCCN(CCO)CCO`, the compound was classed as inactive in assay [1], in assay [2], in assay [3], in assay [5], in [11] and in assay [12]. In addition, the compound was called inactive in assay [13], in assay [14], in assay [15], in assay [16] and in assay [17].

The AC50 is the midpoint of the concentration-response curve, whichever way the signal moves. For `CCC[CH2][Sn]([CH2]CCC)([CH2]CCC)[CH2]CCC`, the outcome in assay [1], in assay [2], in assay [3], in assay [5], in [9] and in assay [16] was inactive. For the same compound, in assay [17], the call was inactive. The AC50 in [4] is 17.1 µM (active); in [6] it was 2.9 µM (active); in assay [7], 11.1 µM (active); in assay [8], 18.3 µM (active); in assay [18], 2.2 µM (active); in assay [10], 11.1 µM (active). Besides, the AC50 is 9.76 µM (active) in [11]; 11.1 µM (active) in assay [13]; 17.1 µM (active) in assay [14]; 15.3 µM (active) in [15]; 4.44 µM (active) in assay [19].

As to `O=C=Nc1ccc(Cl)cc1`, the compound was called inactive in assay [1], in assay [2], in assay [3], in assay [4], in [5] and in assay [6]. In addition, the result in assay [7], in [8], in assay [18], in [9], in assay [11] and in assay [12] was inactive. The outcome in assay [13], in assay [14], in [15], in assay [16], in assay [17] and in [19] was inactive.

Turning to `N#Cc1ccc(Cl)cc1`, the compound was called inactive in assay [1], in assay [2], in assay [3], in [4], in assay [5] and in [6]. The compound was called inactive in assay [7], in assay [18], in assay [9], in [10], in assay [11] and in assay [12]. For the same compound, the outcome in [13], in assay [14], in assay [15], in assay [16], in assay [17] and in assay [19] was inactive. Also, the AC50 in [8] is 54.6 µM (active).

In the case of `c1ccc2c(c1)Oc1ccccc1O2`, the compound was called inactive in assay [1], in assay [2], in [3], in assay [4], in assay [5] and in assay [6]. In addition, the compound was called inactive in [7], in assay [9], in assay [10], in assay [11], in [12] and in assay [13]. Moreover, the compound was called inactive in assay [14], in assay [15], in [16] and in assay [19].

As to `Brc1c(Br)c(Br)c(Oc2c(Br)c(Br)c(Br)c(Br)c2Br)c(Br)c1Br`, the outcome in assay [1], in assay [2], in assay [3], in assay [4], in assay [5] and in assay [6] was inactive. In addition, the result in assay [7], in assay [8], in assay [18], in assay [9], in assay [10] and in assay [11] was inactive. In addition, the result in assay [12], in [13], in assay [14], in assay [15], in [16] and in assay [17] was inactive. Also, the compound was classed as inactive in [19].
